# Compound activity as filed in PubChem BioAssay.
# This is a sample that favours compounds with a hit; in the whole collection about 3.5% have one here.
# FBW7 act: activators of human E3 ligase FBW7; Q969H0; AlphaScreen FBW7–phospho-cyclin E peptide binding, activator screen; normalized activity (activation), % at 26.1 µM; 650,000 tested, 0.13% active; in the data active = normalized activity above about 1.9%;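 also: purified mutant Fbw7 with reduced substrate affinity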
# Target sequence (Q969H0 whole entry, looked up): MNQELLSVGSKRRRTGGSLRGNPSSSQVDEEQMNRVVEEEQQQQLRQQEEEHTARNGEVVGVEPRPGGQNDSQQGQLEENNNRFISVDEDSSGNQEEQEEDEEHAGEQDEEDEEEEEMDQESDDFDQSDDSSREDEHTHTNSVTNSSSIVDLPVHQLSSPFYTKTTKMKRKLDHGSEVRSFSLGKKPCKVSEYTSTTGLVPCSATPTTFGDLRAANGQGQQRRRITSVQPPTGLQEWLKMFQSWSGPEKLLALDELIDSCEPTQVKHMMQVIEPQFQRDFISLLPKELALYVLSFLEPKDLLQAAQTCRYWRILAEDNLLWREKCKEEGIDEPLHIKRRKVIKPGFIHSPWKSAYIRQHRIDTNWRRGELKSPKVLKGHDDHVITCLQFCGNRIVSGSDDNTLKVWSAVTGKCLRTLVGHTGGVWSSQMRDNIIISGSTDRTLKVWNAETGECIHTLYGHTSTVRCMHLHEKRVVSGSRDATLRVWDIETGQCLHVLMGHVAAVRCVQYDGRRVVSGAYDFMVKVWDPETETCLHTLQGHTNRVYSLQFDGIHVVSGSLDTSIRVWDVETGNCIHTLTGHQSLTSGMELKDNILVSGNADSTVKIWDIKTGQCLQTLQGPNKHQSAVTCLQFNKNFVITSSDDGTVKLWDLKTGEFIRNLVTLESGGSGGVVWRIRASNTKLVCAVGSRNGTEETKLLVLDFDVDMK
# TEAD-YAP inh: TEAD-YAP interaction inhibition | inhibition, % at 9.12 µM | 640,000 tested, 1.4% active | AID 1259422 | HEK-TIYL cells, TEAD-Gal4/YAP UAS-luciferase luminescence; in the data active = inhibition above about 32%;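 also: 0% = median of test compound wells and 100% = reference inhibitor wells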
# MITF inh: human MITF inhibition, primary screen | O75030 | AlphaScreen MITF homodimerization, bead proximity signal | inhibition, % at 2.6 µM | 650,000 tested, 0.91% active | AID 1259374; in the data active = inhibition above about 50%;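 also: 0% = vehicle wells with protein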
# GPR151 activ: activators of human GPR151 | activation, % at 11.2 µM | 650,000 tested, 1% active | Q8TDV0 | PathHunter beta-arrestin GPR151 cells, luminescence; in the data active = activation above about 4.9%;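 also: 0% = median of compound wells and 100% = cells with positive control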
# * marks the source's active call; other numbers are inactive results.
SMILES,FBW7 act,TEAD-YAP inh,MITF inh,GPR151 activ
CCn1c(C)[n+](CC)c2ccc(S(=O)(=O)C(F)F)cc21,0,6,1,0
COc1ccc(C(=O)NNc2cc(C)nc3c(C)cccc23)cc1,0,10,13,-1
CC(C)(C)c1ccc(C(=O)Nc2ccccn2)cc1,0,84*,15,-10
CC(=O)c1cccc(-c2nc(N)c3ncn(-c4ccsc4)c3n2)c1,0,56*,-7,0
CCOC(=O)C1(Cc2ccccc2)NC(c2ccc(N(C)C)cc2)C2C(=O)N(C)C(=O)C21 (stereo not drawn),0,4,15,1
Cc1ccc(OCC(=O)Nc2ccccc2F)c(Br)c1,0,38*,1,-1
N#C/C(=C\Nc1cccc(C(F)(F)F)c1)C(=O)N1CCOCC1,0,-4,2,2
Cc1cccc(NC(=O)CCc2c(C)nc3nc(CNC(=O)OC(C)(C)C)nn3c2C)n1,0,-1,-1,3
COc1ccc(S(=O)(=O)Nc2ccc(Cl)c([N+](=O)[O-])c2)cc1,0,6,-6,0
Cn1ncc(N=Cc2ccccc2O)c1C(=O)Nc1cccc(Cl)c1,0,-3,-3,1
COc1ccc(-c2cn3cc(-c4ccc(F)cc4)nc3n2C)cc1,0,92*,2,0
COc1cccc(C(=O)N2CCN(Cc3cc(OC)ccc3OC)CC2)c1,1,3,45,0
CCNC(=O)/C(C#N)=C/c1c(Oc2cccc(C)c2C)nc2ccccn2c1=O,0,42*,-10,-4
Cn1nc(-c2ccc([N+](=O)[O-])cc2)nc2c(=O)n(C)c(=O)nc1-2,0,55*,7,-8
CN1CCCN(c2cc(-c3ccc(OC4CCCCO4)cc3)ncn2)CC1 (stereo not drawn),0,4,21,0
O=C(C1CCN(Cc2cccc(O)c2)CC1)N1CCN(Cc2ccccc2)CC1,0,4,48,0
COc1ccc(C(=O)N/N=C/c2cccc(OC)c2O)cc1,0,8,28,-1
CCOC(=O)c1[nH]c2c(c1C)C(=O)CC(c1ccc(F)cc1)C2 (stereo not drawn),2.3*,49*,-19,1
CCOc1cccc(/C=N/NC(=O)c2[nH]nc(-c3ccccc3)c2C)c1O,0,48*,13,-1
O=C(COc1ccccc1Cl)Nc1cc([N+](=O)[O-])ccc1O,0,69*,-24,0
COc1ccc(/C(C)=N/Nc2nc(-c3cccnc3)nc3ccccc23)cc1OC,0,33*,24,-2
OCCCNc1ccc2ncc(-c3ccc(F)c(Cl)c3)n2n1,0,-3,-11,2
CC(C)N(CCNc1nc(-c2ccc(C(=O)NC3CC3)cc2)nc2c1ncn2-c1ccsc1)C(C)C,0,60*,-9,-1
COc1ccc(CCNc2cc(-c3ccccc3)nc(N)n2)cc1,0,42*,3,0
COc1ccc(/C=C/c2nc3ccccc3c(=O)o2)cc1,0,75*,-5,-10
SMILES,FBW7 act,TEAD-YAP inh,MITF inh,GPR151 activ
COC(=O)c1[nH]c2c(c1C)C(=O)CC(c1ccc(C)cc1)C2 (stereo not drawn),0,-26,4,3
Cc1cc(C)c(S(=O)(=O)N2CCCC2)cc1C,0,3,15,0
COc1cc(OC)nc(Sc2ccccc2/C=N/O)n1,0,57*,4,3
COCCNc1ccc2ncc(-c3cc(C(C)C)ccc3OC)n2n1,0,2,-5,1
Cn1nc(C(C)(C)C)cc1C(=O)NCc1ccc2c(c1)CCO2,1,42*,-3,0
CN(C)c1ccc(/C=C2N=C(/C=C/c3ccc(Cl)cc3)OC/2=O)cc1,0,-1,17,1
CC(=O)c1ccc(C(=O)N2CCOc3ccc(CN4CCN(C(C)=O)CC4)cc3C2)cc1,2.3*,5,5,0
COC(=O)CN1C(=S)N(C)C(=O)/C1=C/c1cc(OC)c(O)c(OC)c1,0,46*,27,2
CC1CCc2c(sc(NC(=O)c3cccs3)c2C(=O)O)C1 (stereo not drawn),0,61*,1,1
NC(=O)c1ccc(-c2nc(NCc3cccnc3)c3ncn(-c4ccsc4)c3n2)cc1,0,51*,-1,0
COC(=O)c1ccc(-c2nc3cc(N)ccc3o2)cc1,0,72*,-3,-6
O=C(CCl)NC(Cc1ccccc1)c1ccccc1 (stereo not drawn),0,58*,11,0
Cc1cc(/C=N/NC(N)=S)c(O)c(/C=N/NC(N)=S)c1,-1,0,82*,0
COc1cccc(CN2CCc3ccccc3C2)c1,0,0,25,1
O=C(COc1cccc2ccccc12)Nc1ccncc1,0,40*,6,0
Cc1occc1C(=O)N(C)C(Cc1ccccc1)C1CCN(C(=O)Cc2ccn(C)c2)CC1 (stereo not drawn),0,-14,-5,1
CCC(=O)Nc1cc(C2CC2)nn1-c1nc(-c2ccccc2)cc(=O)[nH]1,2.2*,15,-2,-1
Cc1cc(NCCOc2ccccc2)nc(Nc2ccc(-n3ccnc3)cc2)n1,0,40*,1,5
C=CCN1C(=O)/C(=C/c2c(NCCC)nc3c(C)cccn3c2=O)SC1=S,1,-10,18,0
Oc1ccc(-c2cn3ccsc3n2)cc1,0,73*,12,-2
CC(=O)c1ccc(/C=C/c2nc3ccccc3n2C)o1,0,53*,-2,-5
Cc1ccc(N=Cc2ccc(O)c(O)c2O)cc1F,0,10,69*,-1
COc1cc(/C=N/Nc2ncnc3nc[nH]c23)cc(OC)c1OC,0,-7,1,-1
Oc1ccc(Br)cc1/C=N/NC(=S)Nc1cccnc1,-1,12,57*,0
NC(=O)c1oc2ccccc2c1NC(=O)c1ccc([N+](=O)[O-])cc1,0,-5,-5,0
SMILES,FBW7 act,TEAD-YAP inh,MITF inh,GPR151 activ
CCOC(=O)CN(CC(=O)OCC)c1ccccc1OCCOc1ccccc1N(CC(=O)OCC)CC(=O)OCC,0,7,-5,1
CCOC(=O)c1c(C)oc2ccc(NS(=O)(=O)c3ccc(Cl)cc3)cc12,0,11,3,0
FC(F)(F)c1cccc(CNc2ncnc3nc(Nc4ccccc4)[nH]c23)c1,0,-1,13,3
CN(C)c1cccc(Nc2nc(NC3CC3)c3ncn(-c4ccsc4)c3n2)c1,0,33*,0,0
COC(=O)c1ccc(NC(=O)CC2C(=O)N(c3ccccc3)C(=S)N2CCc2ccc(OC)c(OC)c2)cc1 (stereo not drawn),0,11,11,0
CC(=O)c1cccc(NC(=S)Nc2ccc(CC(=O)O)cc2)c1,0,1,5,0
CCN1C(=O)CC(C(=O)Nc2ccc(Cl)cc2)SC1=Nc1ccc(OC)cc1 (stereo not drawn),0,38*,1,2
COc1ccc(C2CC(=O)C3=C(C2)NC(C)=C(C(=O)OC2CCCC2)C3c2ccccc2F)cc1OC (stereo not drawn),0,48*,-16,-1
COc1cc(/C=C/C(=O)OCC(=O)NC(=O)Nc2ccc3c(c2)OCCO3)ccc1O,0,-13,1,-2
COc1ccc(OC)c(NC(=O)c2c(NCc3ccc(C)o3)sc3c2CCCC3)c1,0,4,3,3
COC(=O)c1c(C)oc2ccc(NS(=O)(=O)c3cc(C)ccc3C)cc12,0,31,-4,1
COC(=O)CNC(=O)COC(=O)c1ccc(C)cc1,0,5,-12,0
CCC(=O)c1ccccc1OCCN1CCN(C)CC1,0,7,13,-1
COCCNc1ccc2ncc(-c3cccc(NC(C)=O)c3)n2n1,0,56*,6,0
